Data: PubChem BioAssay AID2717 (Broad Institute, 2010)
About 3,200 (1.1%) of roughly 300,000 compounds were called active. Rule as the data show it: active = inhibition above about 75%; inconclusive = no clear call, values can overlap the other calls; inactive = below that; tested in HMLE shEcad cells. The list comes from a sample in which actives are over-represented; it also holds similar structures and randomly drawn compounds.

Assay: growth suppression of cancer stem-like cells – cell-based, luminescence, primary screen (AID 2717)
Conditions: cancer stem cell-like cells viability, at 7.5 µM, stronger effect = higher value

Structure (SMILES) | inhibition
Cc1nc2ccccc2nc1N/N=C/c1ccc(O)cc1O | 63.2% (inactive)
CCOc1ncccc1C(=O)Nc1ccc2c(c1)OCCO2 | -12.8% (inactive)
O=C(COC(=O)c1ccccc1C(=O)N1CCN(c2ccccc2)CC1)NCc1ccccc1 | -12.2% (inactive)
Cn1cncc1C#Cc1c(-c2ccsc2)sc2ccccc12 | 107% (active)
O=C(CSc1ncnc2sccc12)NC1CCS(=O)(=O)C1 (centres undefined) | -16.5% (inactive)
Cc1ccc2c(c1)c1ncn(CCC3=CCCCC3)c(=O)c1n2C | 79.2% (active)
CC(C)(C)OC(=O)C[C@@H]1C/C=C\C[C@@H](CC(=O)N[C@@H](CO)Cc2ccccc2)C(=O)N2CCC[C@H]2COC1=O | -16.5% (inactive)
COc1ccc(Cl)cc1NC(=O)CN1CCN(C(=O)N2CCOCC2)CC1 | -6.19% (inactive)
CN(CC(=O)Nc1ccc(OC(F)F)cc1)S(=O)(=O)/C=C/c1ccccc1 | 7.09% (inactive)
CC[C@]1(O)CC2CN(CCc3c([nH]c4ccccc34)[C@@](C(=O)OC)(c3cc4c(cc3OC)N(C=O)[C@H]3[C@@](O)(C(=O)OC)[C@H](OC(C)=O)[C@]5(CC)C=CCN6CC[C@]43[C@@H]65)C2)C1 (some centres undefined) | 62.5% (inactive)
O=C(Oc1ccc(-c2nc(-c3ccccn3)no2)cc1)c1ccccc1 | 129% (active)
CCOC(=O)C1CCN(C(=O)CN2C(=O)NC(C)(c3ccc4cc(OC)ccc4c3)C2=O)CC1 (centres undefined) | -9.85% (inactive)
Cc1ccc(-c2csc(NC3OC(=O)c4ccccc43)n2)cc1 (centres undefined) | -24.8% (inactive)
O=C(C[C@@H]1C/C=C\CCC(=O)OC[C@@H]2CCCN2C1=O)NCCO | -0.206% (inactive)
CC1(c2ccccc2)NC(=O)N(CC(=O)N2CC(=O)Nc3ccccc32)C1=O (centres undefined) | -24.5% (inactive)
COc1ccccc1-c1nnc(-c2ccc(F)cc2)o1 | 4.47% (inactive)
O=C(COC(=O)c1ccc(O)cc1O)c1ccc2c(c1)OCCO2 | 8.44% (inactive)
COc1cc(OC)nc(S(C)(=O)=O)n1 | 2.64% (inactive)
CC(Sc1ccccc1F)C(=O)Nc1cccc(S(=O)(=O)N2CCOCC2)c1 (centres undefined) | -6.48% (inactive)
Cc1ccc(/C=N/NC(=O)COc2ccccc2-c2ccccc2)cc1 | 114% (active)
COc1ccc(Br)cc1C(=O)Nc1cccc(C)c1C | -31% (inactive)
O=c1c(-c2ccccc2)coc2cc(O)ccc12 | 0.886% (inactive)

Structure (SMILES) | inhibition
Cc1cccc(NC(=O)c2ccc(S(=O)(=O)N(C)c3ccccc3)cc2)n1 | -22% (inactive)
COc1ccc(CCNc2nc(C)cc(C)n2)cc1OC | -36.8% (inactive)
CCOC(=O)C1CCCN(C(=O)CSc2nnc3nc(C)cc(C)n23)C1 (centres undefined) | 8.11% (inactive)
COc1ccc(NC(=O)c2cc3nc(-c4ccccc4)cc(C)n3n2)cc1OC | 5.1% (inactive)
CC(NC(=O)COC(=O)CCC(=O)c1ccc(Cl)cc1)c1ccccc1 (centres undefined) | -16.5% (inactive)
O=C(/C=C/c1ccc2c(c1)OCCO2)c1ccc(O)cc1 | 19.1% (inactive)
CC(=O)Nc1ccc(NC(=O)COc2ncnc3ccccc23)cc1 | -6.11% (inactive)
COc1cc(OC)cc(-c2c(C#Cc3ccsc3)c3cc(-c4ccc(OC)cc4F)ccc3n2C)c1 | 0.462% (inactive)
O=C(COC(=O)c1c2c(nc3ccccc13)/C(=C\c1cccs1)CCC2)Nc1ccccc1Cl | 73.5% (inactive)
O=C(COC(=O)/C=C/c1ccc(Br)o1)Nc1cccc(S(=O)(=O)N2CCOCC2)c1 | -14.4% (inactive)
OCCNc1nc(Nc2ccc(Cl)c(Cl)c2)nc2ccccc12 | 102% (active)
Cc1ccc(Oc2nc(-c3ccccn3)nc3ccccc23)cc1 | 4.28% (inactive)
Oc1ccc(N2CCN(C(=S)NCc3ccccc3)CC2)cc1 | 76.5% (active)
CCN(C[C@H]1N[C@@](CC)(C(=O)OC)[C@H]2C(=O)N(C)C(=O)[C@@H]12)C(=O)Nc1ccc(F)cc1 | -20.7% (inactive)
COC(=O)CSc1ncnc2c1cnn2-c1ccc(C)cc1C | 8.04% (inactive)
CCCN1CCN(C(=O)CCCNC(=O)c2ccc(Cl)cc2)CC1 | -11.6% (inactive)
Cc1ccc(C(=O)OCC(=O)NCc2cc(C)c(O)c(C)c2)cc1S(=O)(=O)N1CCCCC1 | -3.22% (inactive)
CNC(=O)C(=O)N/N=C/c1ccccn1 | -9.33% (inactive)
CCCCCCc1cc2cc(-c3nnc(-c4ccccc4)o3)c(=O)oc2cc1O | 118% (active)
O=C(NN=Cc1ccc(N2CCOCC2)cc1)c1cc2ccccc2cc1O | 10.1% (inactive)
COc1ccc(-n2cnnc2SCC(=O)Nc2cccc([N+](=O)[O-])c2)cc1 | -0.247% (inactive)
CC(=O)c1cccc(OCC(=O)OCC(=O)Nc2cc(S(=O)(=O)N3CCCCC3)ccc2C)c1 | 2.55% (inactive)
